Sm TGR block = qHTS Assay for the Inhibitors of Schistosoma Mansoni Peroxiredoxins. hit rate 3% among 360,000. Potency, µM (top dose mostly 114 µM), actives largely listed as inhibitors. AID 485364, 2010. Schistosoma mansoni thioredoxin glutathione reductase (TGR), Q962Y6. purified TGR, DTNB reduction, TNB absorbance 405 nm; also: nearly all actives have a fitted effect of over 60% in size
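First, TGR (20 nM dispensed) and NADPH were mixed with compound. Second, a 15 min room-temperature incubation followed. Third, further NADPH and then DTNB were added to start the reaction. Finally, TNB absorbance was monitored kinetically.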
Pf growth 96h = Primary qHTS for delayed death inhibitors of the malarial parasite plastid, 96 hour incubation; P. falciparum luciferase reporter growth, 96 h; Potency, µM (doses to about 28.7 µM), hits mostly inhibitors; hit rate 6.9% among 320,000
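Luminescence readout: decreased luciferase signal marks inhibited growth of reporter-expressing P. falciparum in infected red cells (2% hematocrit, 0.05% parasitemia final), exposed to compound two generations (96 h, 37 C, 5% CO2).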
Pf growth 48h = Primary qHTS for delayed death inhibitors of the malarial parasite plastid, 48 hour incubation; P. falciparum luciferase growth in erythrocytes, 48 h; hit rate 5.9% among 310,000; Potency, µM (doses to about 28.7 µM), most hits filed as inhibitors; AID 504832, 2011
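In quantitative HTS format, infected erythrocytes bearing luciferase-reporter parasites were treated for a single generation at 37 C. Luminescence after adding detection reagent served as the growth measure.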
HCMV antiviral = qHTS Assay for inhibitors of the human cytomegalovirus (HCMV) | hit rate 4.5% among 410,000 | HFF cells, HCMV-luciferase reporter, 72 h; stronger effect = lower value | activity change, negative = inhibition, % at 57.5 µM; in the data active = activity change below about -60%; inconclusive = no clear call, values can overlap the other calls; inactive = above about -39%
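Inhibition of viral replication was scored as loss of reporter luminescence in HFFs infected with HCMV-luciferase (MOI 1 PFU/cell) for 72 h; compounds tested at 2 doses, normalized to buffer and Salinomycin controls.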
Giardia FBPA inh = qHTS Assay for Inhibitors of Fructose-1,6-bisphosphate Aldolase from Giardia Lamblia; A8B2U2; purified Giardia FBPA; Potency, µM (doses to about 59.6 µM), actives largely listed as inhibitors; hit rate 0.71% among 290,000; also: nearly all actives have a fitted effect of over 55% in size
Target sequence (A8B2U2 whole entry, looked up): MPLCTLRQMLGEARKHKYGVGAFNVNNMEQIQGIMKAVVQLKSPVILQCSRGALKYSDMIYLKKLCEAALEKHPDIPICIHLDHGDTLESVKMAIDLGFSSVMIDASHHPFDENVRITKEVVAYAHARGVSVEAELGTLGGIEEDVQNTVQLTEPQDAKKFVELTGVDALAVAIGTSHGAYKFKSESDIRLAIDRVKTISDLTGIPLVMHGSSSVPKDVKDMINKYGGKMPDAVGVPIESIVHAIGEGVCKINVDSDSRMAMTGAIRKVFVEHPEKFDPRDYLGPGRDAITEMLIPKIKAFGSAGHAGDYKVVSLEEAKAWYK
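40 nM FBPA preincubated 10 min at RT with compound (up to 57.5 uM final), then substrate plus GAPDH/TPI/NAD/arsenate coupling and diaphorase/resazurin added. Fluorescence read after 20 min at RT, 525/598 nm.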
Each line names hits and unclear results; the compound was inactive in the other large screens. Sampled rows, rich in hits. Any-hit rate of the full collection: about 14%. Unless noted, calls follow the shape of the dose curve; as a rule, active = well fitted curve in the direction sought with a large enough effect; inconclusive = small, poorly fitted or top-dose-only effect, or another doubt; inactive = no such curve, though single readings can be large; an effect the other way counts as inactive or inconclusive.

COc1ccc(CNC(=O)C2CCN(S(=O)(=O)c3ccc4c(c3)CC(C)N4C(=O)C3CC3)CC2)cc1 (centres undefined)	Pf growth 96h 15µM, Pf growth 48h inconclusive (no result: Giardia FBPA inh)
CC(=O)Nc1ccc(SCC(=O)c2c(N)n(Cc3ccccc3)c(=O)n(C)c2=O)cc1	Pf growth 96h inconclusive
O=C(C(=O)N1CCN(c2ccc(F)cc2)CC1)c1cn(CC(=O)N2CCOCC2)c2ccccc12	Pf growth 96h 13µM (no result: Giardia FBPA inh)
CCNc1sc(C(=O)c2cccs2)c(N)c1-c1nc2ccccc2s1	Pf growth 96h inconclusive, Pf growth 48h inconclusive, HCMV antiviral -80.4
CCOc1ccccc1C(=O)Nc1ccc(S(=O)(=O)Nc2nccc(C)n2)cc1	Sm TGR block 32µM, Pf growth 96h 13µM, Giardia FBPA inh inconclusive
CCN(CC)S(=O)(=O)c1ccc(C(=O)NCC(=O)NCc2ccc3c(c2)OCO3)cc1	none (no result: Sm TGR block, Pf growth 96h, Pf growth 48h, Giardia FBPA inh)
CN1CCN(c2nc3c(c(=O)n(C)c(=O)n3C)n2Cc2ccc(Cl)cc2)CC1	Pf growth 96h 0.117µM
N#CC(C#N)=Cc1ccc(C=C(C#N)C#N)cc1	Sm TGR block 2.24µM, Pf growth 48h inconclusive, Giardia FBPA inh inconclusive
Cc1ccc(C)c(NC(=O)c2cnc3sc(N4CCOCC4)nn3c2=O)c1	none (no result: Pf growth 96h, Pf growth 48h, Giardia FBPA inh)
Cc1cc(NC(=O)CSc2nc3c(c(=O)n2-c2ccccc2)SC(C)C3)no1 (centres undefined)	Pf growth 96h 4.1µM, Pf growth 48h inconclusive
Cc1cc2c(=O)n(Cc3ccco3)c(SCC(=O)N3CCCc4ccccc43)nc2s1	Pf growth 48h inconclusive, HCMV antiviral -88.0 (no result: Pf growth 96h)
Cc1cccc(C)c1OCc1nc2c3cnn(-c4ccccc4F)c3ncn2n1	none (no result: Pf growth 96h, Pf growth 48h, Giardia FBPA inh)
Cc1ccccc1CSc1nnnn1-c1ccc(C(N)=O)cc1	none (no result: Pf growth 48h)
CC1=C(C(=O)OC(C)C)C(c2cccc([N+](=O)[O-])c2)C(C(=O)OC2CN(C(c3ccccc3)c3ccccc3)C2)=C(N)N1 (centres undefined)	Pf growth 48h 7.6µM (no result: Sm TGR block, HCMV antiviral, Giardia FBPA inh)
CCOC(=O)c1c(NC(=O)Nc2ccc(C)cc2)sc2c1CCN(C)C2	Pf growth 96h 3.7µM, Pf growth 48h 11.7µM
Cc1ccccc1Cn1nnc2c1C(=O)c1ccccc1C2=O	none (no result: Sm TGR block, Pf growth 96h, Pf growth 48h, Giardia FBPA inh)
COc1cc2c(ccc3c4cc(OC)c(OC)cc4c[n+](C)c23)cc1O	HCMV antiviral -100 (no result: Sm TGR block, Pf growth 96h, Pf growth 48h, Giardia FBPA inh)
CCc1nnc(NC(=O)CCC(=O)N2CCC(Cc3ccccc3)CC2)s1	Pf growth 96h 10µM (no result: Giardia FBPA inh)
Cc1ccc(S(=O)(=O)/N=C/c2c(O)ccc3ccccc23)cc1	Giardia FBPA inh inconclusive
OC(CN1CCOCC1)c1ccc(F)cc1 (centres undefined)	Giardia FBPA inh inconclusive
CCn1c(SCC(=O)Nc2cccc(C)c2)nc2ccccc2c1=O	Pf growth 48h inconclusive
O=C(CSc1nncs1)Nc1ccc(N2CCCCC2)cc1	none (no result: Giardia FBPA inh)
CN(c1ccccc1)S(=O)(=O)c1ccc(C(=O)NCc2ccccn2)cc1	none
CC(Sc1nnc2n1CCCCC2)C(=O)Nc1ccc(S(N)(=O)=O)cc1 (centres undefined)	none (no result: Giardia FBPA inh)
COc1ccc(NC(=O)c2cn(CCC#N)nc2-c2cc3ccccc3o2)cc1	none
COc1ccccc1Cn1c(=S)[nH]c2ccc(Br)cc2c1=O	HCMV antiviral -86.2
Cc1ccsc1/C=N\NC(=O)CC(=O)NCc1ccccc1	Giardia FBPA inh 20µM
O=C(COc1ccc(NC(=O)c2cccs2)cc1)c1ccc(F)cc1	Pf growth 48h inconclusive (no result: Giardia FBPA inh)
C=CCn1c(SCc2ccc(C#N)cc2)nnc1-c1ccc(C)cc1	Pf growth 96h 12µM, Pf growth 48h inconclusive, HCMV antiviral inconclusive
COc1ccc(CCC(C(O)C(F)(F)F)S(=O)c2ccccc2)cc1 (centres undefined)	Pf growth 96h 2.1µM, Pf growth 48h inconclusive (no result: HCMV antiviral)
Cc1ccc(-n2nnnc2SCn2nnc3ccccc3c2=O)c(C)c1	HCMV antiviral -86
COc1ccc(CCN(Cc2cc3cccc(C)c3[nH]c2=O)C(=O)NC2CCCCC2)cc1OC	Pf growth 96h 2.9µM (no result: Pf growth 48h)
O=C(COC(=O)/C=C/c1cccc(Br)c1)NC1CCCC1	HCMV antiviral -100.3 (no result: Sm TGR block, Pf growth 96h, Pf growth 48h, Giardia FBPA inh)
C=CCNC(=O)c1ccc2c(=O)n(Cc3ccccc3OC)c(=S)[nH]c2c1	Pf growth 48h 3.29µM
COc1ccccc1Cn1c(=S)[nH]c2cc(C(=O)NCCN3CCOCC3)ccc2c1=O	Pf growth 48h 10.4µM

Assay outcomes from PubChem BioAssay.
